Source: PubChem BioAssay (EPA / NIEHS)
The source made the active and inactive calls. Rule for the calls: active = hit-call score of the fitted dose curve at least 0.9, where 1 is the maximum; inactive = score below 0.9.

Experiment: APR_HepG2_P-H2AX_72hr: Apredica 72-hour HepG2 Assay for H2AX Phosphorylation (AID 2282916)
Details: imaging, actives raise or lower the signal
Procedure: APR_HepG2_72hr is a cell-based, multiplexed-readout assay that uses HepG2, a human liver cell line, with measurements taken at 72 hours after chemical dosing in a 384-well plate.APR_HepG2_P-H2AX_72hr is one of 10 assay component(s) measured or calculated from the APR_HepG2_72hr assay. It is designed to make measurements of dna content, a form of viability reporter, as detected with fluorescence intensity signals by HCS Fluorescent Imaging technology.Data from the assay component APR_HepG2_P-H2AX_72hr was analyzed into 1 assay endpoint. This assay endpoint, APR_HepG2_P-H2AX_72hr, was analyzed with bidirectional fitting relative to DMSO as the negative control and baseline of activity. Using a type of viability reporter, measures of protein for gain or loss-of-signal activity can be used to understand the signaling at the pathway-level as they relate to the gene . Furthermore, this assay endpoint can be referred to as a primary readout, because this assay has produced multiple assay endpoints where this one serves a signaling function. To generalize the intended target to other relatable targets, this assay endpoint is annotated to the dna binding intended target family, where the subfamily is cellular response to DNA damage stimulus.
Cells were treated with dimethyl sulfoxide (DMSO) as a solvent control at a final concentration of 0.5% v/v or with compounds in DMSO with a resulting final DMSO concentration of 0.5% v/v. Compound treatment was done at concentrations of 0.39, 0.78, 1.56, 3.12, 6.24, 12.5, 25, 50, 100, and 200 uM in duplicate on each plate. Cells were treated with compounds for 1, 24, or 72 hr. Carbonyl […] m-chloro-phenylhydrazone (CCCP) and taxol were used as positive controls for mitochondrial function and cytoskeletal stability, respectively; DMSO served as the negative control for this experiment. Cells were fixed by the direct addition of 50 uL formaldehyde in Hank's Balanced Salt Solution (HBSS) to a final concentration of 3.7%. After incubation in the fixation medium for 30 min at room temperature (293-298 K), cells were rinsed twice with HBSS and treated with cell permeabilization buffer (16 uL of 0.5% Triton X-100) for 10 min at room temperature (293-298 K) before labeling. For mitochondrial membrane potential and mitochondrial measurements, pre-fixed cells were incubated with 50 uL of MitoTracker Red CMXRos (Invitrogen) at a concentration of 250 nM for 30 min before fixation. In the remaining cases, post-fixed cells were labeled by incubation with a multiplexed mixture of primary antibodies in HBSS for 60 min at room temperature (293-298 K) to detect immunoreactivity of c-Jun (1:500), phospho-histone H3 (1:100), phospho-histone H2A.x (1:200), p53 (1:400), alpha-tubulin (1:200) and Hoechst 33342 (2 ug/mL). Cells were labeled for multiplexed imaging on two separate plates: a) Hoechst 33342, MitoTracker Red, phospho-histone H3, and alpha-tubulin, and b) Hoechst 33342, phospho-histone H2A.x, and c-Jun. A final rinse with HBSS (50 uL) was performed before analysis. The primary and secondary antibodies for the proteins were phospho-histone H3 (rabbit anti-phospho-histone H3 and FITC-donkey anti-rabbit IgG), phospho-histone H2A.x (mouse anti-phospho-histone H2A.x and FITC-donkey anti-mouse IgG), c-Jun (rabbit anti-phospho-c-Jun and Cy3-donkey anti-rabbit IgG), p53 (sheep anti-p53 and Cy5-donkey anti-sheep IgG), alpha-tubulin (mouse anti-alpha-tubulin and Cy5-donkey anti-mouse IgG). These antibodies are available as the CellCiphr HepG2 assay kit (Millipore).Digital images of each well were captured using a Cellomics ArrayScan VTI (Thermo Scientific Cellomics) (0.8 NA objective, 0.63x optical coupler, and XF-93 filter set) at 20x magnification. The images were acquired using the autofocus feature of the ArrayScan instrument, which entails the following steps. First, the camera focuses on channel 1 (Hoechst 33342), where nuclei are identified. Second, a Z offset of 1 um is used for capturing mitochondria (MitoTracker Red). […]

Row | Structure (SMILES) | outcome | AC50
1 | CC1(C)C(=O)N(Cl)C(=O)N1Cl | inactive | 
2 | CCCCOC(=O)c1ccccc1 | inactive | 
3 | CCCCCCCC/C=C\CCCCCCCC(=O)OC[C@@H](O)[C@H]1OC[C@H](O)[C@H]1O | inactive | 
4 | CCCCCCCCCC | inactive | 
5 | Cn1c(=O)c2[nH]cnc2n(C)c1=O | inactive | 
6 | CCN(CC)C(=S)SSC(=S)N(CC)CC |  | 27.1 µM (active)
7 | CCCCCCCCN(C)C | inactive | 
8 | CCCc1ccccc1 | inactive | 
9 | CC[C@H](C)C(=O)O[C@H]1C[C@H](O)C=C2C=C[C@H](C)[C@H](CC[C@@H](O)C[C@@H](O)CC(=O)O)[C@H]21 | inactive | 
10 | O=C(O)c1cccc(C[C@@H]2COc3ccc(OCc4nc5cc(F)ccc5s4)cc3[C@@H]2O)c1 |  | 97.3 µM (active)
11 | CCOc1ccc2[nH]cc(C(=O)NCc3ccccc3)c(=O)c2n1 |  | 105 µM (active)
12 | O=C(O)[C@H](O)[C@@H](O)C(=O)O | inactive | 
13 | O=c1[nH]cnc2c1ncn2[C@H]1CC[C@@H](CO)O1 | inactive | 
14 | CCCCCOC(C)=O | inactive | 
15 | O=C(O)c1ccc2c(c1)nc(C(=O)NC1CCN(C3CC3)CC1)n2Cc1cc(-c2ccc(Cl)s2)on1 | inactive | 
16 | CCc1ccc(O)c(C(C)(C)C)c1 |  | 79.6 µM (active)
17 | CCCCCCCC1CCC(=O)O1 (stereo not given) | inactive | 
18 | CCCOc1ccc(S(=O)(=O)N2CCN(CC)CC2)cc1-c1nc2c(CC)n(Cc3ccccn3)nc2c(=O)[nH]1 |  | 99.7 µM (active)
19 | NNC(=O)c1ccncc1 | inactive | 
20 | CCOC(N)=O | inactive | 

Row | Structure (SMILES) | outcome | AC50
21 | CCCCCCOC(=O)CC(CC(=O)OCCCCCC)(OC(=O)CCC)C(=O)OCCCCCC | inactive | 
22 | C[C@@H](Oc1ccc(CNC(=O)c2cccnc2Oc2ccc3c(c2)OCO3)c(F)c1)C(=O)O | inactive | 
23 | c1ccc2ncccc2c1 | inactive | 
24 | Cc1nc(-c2ccccn2)ncc1C(=O)Nn1cc(C)c2cc(F)ccc21 | inactive | 
25 | O=C(NO)C1(NS(=O)(=O)c2ccc(Oc3ccc(F)cc3)cc2)CCOCC1 |  | 100 µM (active)
26 | Cn1cc[nH]c1=S | inactive | 
27 | O=S(=O)(O)c1ccc(N=Nc2c(O)ccc3cc(S(=O)(=O)O)ccc23)cc1 | inactive | 
28 | C=CN1CCCC1=O | inactive | 
29 | C=CCc1cc(S(=O)(=O)c2ccc(O)c(CC=C)c2)ccc1O |  | 53.2 µM (active)
30 | NC(=O)NN=Cc1ccc([N+](=O)[O-])o1 |  | 77.3 µM (active)
31 | Cc1nccn1-c1ccc(Sc2cccc(C3(C(N)=O)CCOCC3)c2)cc1 |  | 40.9 µM (active)
32 | c1ccc2c(c1)-c1cccc3c1c-2cc1ccccc13 |  | 0.0391 µM (active)
33 | OC[C@H]1O[C@@H]2O[C@H]3[C@H](O)[C@@H](O)[C@@H](O[C@H]4[C@H](O)[C@@H](O)[C@@H](O[C@H]5[C@H](O)[C@@H](O)[C@@H](O[C@H]6[C@H](O)[C@@H](O)[C@@H](O[C@H]7[C@H](O)[C@@H](O)[C@@H](O[C@H]1[C@H](O)[C@H]2O)O[C@@H]7CO)O[C@@H]6CO)O[C@@H]5CO)O[C@@H]4CO)O[C@@H]3CO | inactive | 
34 | Nc1ccn([C@@H]2O[C@H](CO)[C@@H](O)[C@@H]2O)c(=O)n1 |  | 0.202 µM (active)
35 | CCn1nc(C)c2c1C(=O)NCC(c1ccc(O)cc1)=N2 | inactive | 
36 | NC(=O)N(O)[C@@H]1COc2cc(OCc3ccccc3)ccc21 | inactive | 
37 | CC(=O)c1ccccc1 | inactive | 
38 | NC(=O)N1c2ccccc2C=Cc2ccccc21 | inactive | 
39 | OCC(CO)(CO)CO | inactive | 
40 | CCCCN1C(=O)[C@@H]([C@H](O)C2CCCCC2)NC(=O)C12CCN(Cc1ccc(Oc3ccc(C(=O)O)cc3)cc1)CC2 |  | 46.4 µM (active)
